Measured values: PubChem BioAssay (NCATS)
Several values for one entry are separate records, joined by “and”; a condition that tells them apart may be missing. Identical values can stand only once. Inconclusive results are not listed. Activity calls are given as the source filed them. Unless noted, calls come from the whole dose curve; as a rule, active = well fitted cell-killing curve with a large enough effect; inconclusive = small, poorly fitted or top-dose-only effect, or effect the other way; inactive = flat fitted curve, though single readings scatter.

Legend:
[1] = qHTS assay for cell viability of the p53RE-bla HCT-116 cell line (AID 743292); conditions: p53RE-bla HCT-116 viability, ATP luminescence, 16 h; series mostly up to 95 µM; note: % is set by controls: 0 for no effect and ±100 for the full control effect; nearly all actives have a fitted effect of over 55% in size
Procedure, shortened: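 ATP-based luminescent viability (CellTiter-Glo, 30 min RT) after 16 h compound treatment at 37 C of p53RE-bla HCT-116 cells, seeded at 4,000 cells/well and rested 5 h before dosing.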

[2] = qHTS assay for cell viability of HEK293 cells (AID 743288); conditions: ATP luminescence (CellTiter-Glo), 18 h, active compounds read low; note: % is set by controls: 0 for no effect and ±100 for the full control effect; nearly all actives have a fitted effect of over 50% in size
Procedure, shortened: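 ATP luminescence (CellTiter-Glo) reports metabolically competent cell number after parental HEK293 cells, 2,000/well, were treated with DMSO-dissolved compounds for 18 h at 37 C; reagent incubation 30 min, room temperature.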

[3] = target: Nuclear receptor subfamily 1 group I member 2 (Rattus norvegicus) (UniProt Q9R1A7); assay: qHTS assay for small molecule activators of the rat pregnane X receptor (rPXR) signaling pathway (AID 651751; call rule not given here; note: 0% is about no effect); conditions: rPXR reporter cells, luciferase (One-Glo), 24 h
[4] = qHTS assay for small molecule activators of the human pregnane X receptor (PXR) signaling pathway (AID 720659; call rule not given here; note: 0% is about no effect); conditions: DPX-2 HepG2 CYP3A4-luciferase, 24 h; series mostly up to 92.3 µM

Nuclear receptor subfamily 1 group I member 2 (Rattus norvegicus), sequence (Q9R1A7 whole entry, looked up): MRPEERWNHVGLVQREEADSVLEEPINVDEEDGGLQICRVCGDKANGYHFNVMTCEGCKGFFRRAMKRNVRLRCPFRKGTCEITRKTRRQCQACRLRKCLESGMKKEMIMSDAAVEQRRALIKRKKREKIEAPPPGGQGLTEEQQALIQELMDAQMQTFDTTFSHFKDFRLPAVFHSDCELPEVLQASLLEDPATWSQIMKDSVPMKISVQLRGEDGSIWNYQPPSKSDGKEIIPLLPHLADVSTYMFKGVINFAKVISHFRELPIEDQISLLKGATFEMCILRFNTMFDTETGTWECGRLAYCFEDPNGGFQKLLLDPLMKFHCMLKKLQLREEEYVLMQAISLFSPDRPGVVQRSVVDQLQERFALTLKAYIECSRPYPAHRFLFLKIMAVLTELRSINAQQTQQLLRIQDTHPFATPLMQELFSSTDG

CC(C)CO
inactive: Potency [1]

CCCCC/C=C/C=C/C=O
inactive: Potency [1]

O=[N+]([O-])c1cccc(C(F)(F)F)c1
inactive: max response [2] 0.368% | Potency [1] | max response [3] -1.97% | outcome [4]

COC(=O)CCC(=O)OC
inactive: max response [2] 2.75% | Potency [1] | max response [3] 1.71% | outcome [4]

CCCCCNCCCCC
inactive: max response [2] 0.935% and 1.64% | Potency [1] | max response [3] 7.61% and 1.33% | outcome [4]

CC(C)(O)CCC(C)(C)O
inactive: max response [2] 2.13% | Potency [1] | max response [3] 3.24% | outcome [4]

Nc1cc(S(=O)(=O)O)ccc1O
inactive: max response [2] -1.98% | Potency [1] | max response [3] 3.88% | outcome [4]

CCCCOCCOCCOCCCC
inactive: max response [2] 3.02% | Potency [1] | max response [3] -1.56% | outcome [4]

O=C1OC(=O)c2cc([N+](=O)[O-])ccc21
inactive: max response [2] -5.72% | Potency [1] | max response [3] -0.914% | outcome [4]

O=C(O)c1c(Cl)cccc1Cl
inactive: max response [2] -0.226% | Potency [1] | max response [3] -2.07% | outcome [4]

CCCCC(CC)CO (stereo unspecified)
inactive: max response [2] -2.63% | Potency [1] | max response [3] -2.06% | outcome [4]

CCCCCCCCCCCCC1CO1 (stereo unspecified)
inactive: max response [2] -4.83% | Potency [1] | max response [3] 4.9% | outcome [4]

COC(=O)CC#N
inactive: max response [2] 6.11% | Potency [1] | max response [3] -1.86% | outcome [4]

Cc1cccc(C)c1
inactive: max response [2] 7.2% | Potency [1] | max response [3] -3.48% | outcome [4]

CCOC(=O)C(C)C(C)=O (stereo unspecified)
inactive: max response [2] 2.57% | Potency [1] | max response [3] 4.21% | outcome [4]

Cc1cccc([N+](=O)[O-])c1C(=O)O
inactive: max response [2] -0.404% | Potency [1] | max response [3] 12.6% | outcome [4]

FB(F)F
inactive: max response [2] -1.64% | Potency [1] | max response [3] -0.777% | outcome [4]

C=Cc1ccc(C=C)cc1
inactive: max response [2] -2.33% | Potency [1] | max response [3] -2.76% | outcome [4]

O=C1CCCCC1
inactive: max response [2] -3.35% | Potency [1] | max response [3] 2.79% | outcome [4]

CC(=O)c1ccc([N+](=O)[O-])cc1
inactive: max response [2] 5.77% | Potency [1] | max response [3] -4.15% | outcome [4]

CCc1ccccc1O
inactive: max response [2] -0.782% | Potency [1] | max response [3] -3.4% | outcome [4]

NC(N)=S
inactive: max response [2] -3.49% | Potency [1] | max response [3] -3.24% | outcome [4]

c1ccc(Nc2ccccc2)cc1
inactive: max response [2] -6.24% and -7.97% | Potency [1] | max response [3] 1.12% and -1.15% | outcome [4]

CC/C=C1/OC(=O)c2ccccc21
inactive: max response [2] -15.4% | Potency [1] | max response [3] -1.09% | outcome [4]

CC(C)Cc1nccs1
inactive: max response [2] -11.2% | Potency [1] | max response [3] 7.57% | outcome [4]

CCC=O
inactive: max response [2] 1.05% | Potency [1] | max response [3] 1.07% | outcome [4]

Nc1ccccc1[N+](=O)[O-]
inactive: max response [2] -7.67% | Potency [1] | max response [3] -0.731% | outcome [4]

O=Cc1cccc(Br)c1
inactive: max response [2] 1.54% | Potency [1] | max response [3] 5.18% | outcome [4]

CC(=O)CCc1ccccc1
inactive: max response [2] 0.331% | Potency [1] | max response [3] 3.15% | outcome [4]

CCOC(C)(C)C
inactive: max response [2] 9.83% | Potency [1] | max response [3] -4.12% | outcome [4]

NC(=O)/N=N/C(N)=O
inactive: max response [2] 1.54% | Potency [1] | max response [3] -0.787% | outcome [4]

CC(=O)c1ccccc1[N+](=O)[O-]
inactive: max response [2] 7.31% | Potency [1] | max response [3] 1.69% | outcome [4]

Cc1cc(C)cc([N+](=O)[O-])c1
inactive: max response [2] 1.12% | Potency [1] | max response [3] 1.37% | outcome [4]

Cc1ccc([N+](=O)[O-])c(N)c1
inactive: max response [2] -6.54% | Potency [1] | max response [3] -3.2% | outcome [4]

CCOc1ccc(NC(C)=O)cc1N
inactive: max response [2] -2.43% | Potency [1] | max response [3] 9.33% | outcome [4]

Cc1cccc2cccnc12
inactive: max response [2] -0.0071% | Potency [1] | max response [3] -0.272% | outcome [4]

ICCc1ccccc1
inactive: max response [2] -14.1% | Potency [1] | max response [3] -1.67% | outcome [4]

CNC(=O)c1ccccc1
inactive: max response [2] 8.06% | Potency [1] | max response [3] -4.07% | outcome [4]
